Results from PubChem BioAssay (NCI).
Compounds without any hit were thinned out: in the full panel of roughly 79,000, 15% have a hit. A number with no mark means an inactive call. Active and inactive are the calls of the source. Cut-off read from the data, not from the text of the source: active = growth inhibition above about 70%; inactive = the rest.

Columns and labels:
[1] = NCI Yeast Anticancer Drug Screen. Data for the rad50 strain (AID 155);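 note: 0% = growth of vehicle-only cultures of the same strain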; conditions: S. cerevisiae rad50 strain growth inhibition, stronger effect = higher value
Procedure, shortened: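 Readout: growth inhibition relative to vehicle-treated cultures. Compound exposure was carried out in a genetically defined yeast strain deficient in DNA damage repair.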

[2] = NCI Yeast Anticancer Drug Screen. Data for the mec2-1 strain (AID 157); conditions: S. cerevisiae mec2-1 strain, stronger effect = higher value
Procedure, shortened: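 Vehicle-treated cultures served as reference for growth inhibition of compound-exposed mec2-1 yeast.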

[3] = NCI Yeast Anticancer Drug Screen. Data for the sgs1 mgt1 strain (AID 161);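 note: 0% = growth of cultures given vehicle only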; conditions: S. cerevisiae sgs1 mgt1 strain, stronger effect = higher value
Procedure, shortened: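 Inhibition of yeast growth, normalised to vehicle-treated controls, is reported for a strain bearing genetic alterations in DNA damage repair.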

[4] = NCI Yeast Anticancer Drug Screen. Data for the cln2 rad14 strain (AID 165);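 note: 0% = growth equal to vehicle treated cultures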; conditions: S. cerevisiae cln2 rad14 strain, stronger effect = higher value
Procedure, shortened: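 Each compound was tested on cln2 rad14 yeast. Inhibition of growth was calculated against vehicle-exposed controls.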

[5] = NCI Yeast Anticancer Drug Screen. Data for the bub3 strain (AID 167); conditions: S. cerevisiae bub3 mutant strain, stronger effect = higher value
Procedure, shortened: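 Readout: yeast growth inhibition, expressed relative to vehicle-only wells. The test organism is a mutant strain from a panel with lesions in DNA repair or checkpoint genes.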

[6] = NCI Yeast Anticancer Drug Screen. Data for the mlh1 rad18 strain (AID 175); conditions: S. cerevisiae mlh1 rad18 strain growth inhibition, stronger effect = higher value
Procedure, shortened: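 Vehicle-treated cultures served as the reference for growth inhibition in a yeast strain carrying DNA damage repair alterations exposed to each compound.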

[7] = at 5.0 µM (retest, dose inferred, filed as 0.5)
[8] = at 50.0 µM (retest, dose inferred, filed as 5.0)

Compound: O=C1C=CC(=O)C2C1Cc1ccccc1C2c1ccccc1 (stereo not given)
- growth inhibition [1, 7]: 15%
- growth inhibition [1, 8]: 97% (active)
- growth inhibition ([1]; at 50.0 µM): 98.8% (active)
- growth inhibition [2, 7]: 26%
- growth inhibition [2, 8]: 98% (active)
- growth inhibition ([2]; at 50.0 µM): 99.3% (active)
- growth inhibition [3, 7]: 58%
- growth inhibition [3, 8]: 98% (active)
- growth inhibition ([3]; at 50.0 µM): 99% (active)
- growth inhibition [4, 7]: 9%
- growth inhibition [4, 8]: 92% (active)
- growth inhibition ([4]; at 50.0 µM): 98.8% (active)
- growth inhibition [5, 7]: 14%
- growth inhibition [5, 8]: 98% (active)
- growth inhibition ([5]; at 50.0 µM): 98.8% (active)
- growth inhibition [6, 7]: 23%
- growth inhibition [6, 8]: 98% (active)
- growth inhibition ([6]; at 50.0 µM): 98.5% (active)

Compound: CC(=O)N1c2ccccc2Sc2c1ccc1ccccc21
- growth inhibition [1, 7]: 10%
- growth inhibition [1, 8]: 94% (active)
- growth inhibition ([1]; at 50.0 µM): 96% (active)
- growth inhibition [2, 7]: 5%
- growth inhibition [2, 8]: 95% (active)
- growth inhibition ([2]; at 50.0 µM): 96.8% (active)
- growth inhibition [3, 7]: 11%
- growth inhibition [3, 8]: 94% (active)
- growth inhibition ([3]; at 50.0 µM): 96.5% (active)
- growth inhibition [4, 7]: 1%
- growth inhibition [4, 8]: 94% (active)
- growth inhibition ([4]; at 50.0 µM): 95% (active)
- growth inhibition [5, 7]: 6%
- growth inhibition [5, 8]: 93% (active)
- growth inhibition ([5]; at 50.0 µM): 94.3% (active)
- growth inhibition [6, 7]: 2%
- growth inhibition [6, 8]: 92% (active)
- growth inhibition ([6]; at 50.0 µM): 96.7% (active)

Compound: COc1cc(NCCCCCNC2CCCCC2)c2ncccc2c1
- growth inhibition [1, 7]: 2%
- growth inhibition [1, 8]: 64%
- growth inhibition ([1]; at 50.0 µM): 83.2% (active)
- growth inhibition [2, 7]: -4%
- growth inhibition [2, 8]: 17%
- growth inhibition ([2]; at 50.0 µM): 46.5%
- growth inhibition [3, 7]: 21%
- growth inhibition [3, 8]: 63%
- growth inhibition ([3]; at 50.0 µM): 74.1% (active)
- growth inhibition [4, 7]: 7%
- growth inhibition [4, 8]: 32%
- growth inhibition ([4]; at 50.0 µM): 19.9%
- growth inhibition [5, 7]: 14%
- growth inhibition [5, 8]: 57%
- growth inhibition ([5]; at 50.0 µM): 83.6% (active)
- growth inhibition [6, 7]: -18%
- growth inhibition [6, 8]: 27%
- growth inhibition ([6]; at 50.0 µM): 74.2% (active)

Compound: Nc1nc(N)c2nc(Sc3ccc(F)cc3)c(N)nc2n1
- growth inhibition [1, 7]: -2%
- growth inhibition [1, 8]: 37%
- growth inhibition ([1]; at 50.0 µM): 42.7%
- growth inhibition [2, 7]: -1%
- growth inhibition [2, 8]: -4%
- growth inhibition ([2]; at 50.0 µM): 39.2%
- growth inhibition [3, 7]: -1%
- growth inhibition [3, 8]: 40%
- growth inhibition ([3]; at 50.0 µM): 51.6%
- growth inhibition [4, 7]: 2%
- growth inhibition [4, 8]: 24%
- growth inhibition ([4]; at 50.0 µM): 10.3%
- growth inhibition [5, 7]: -1%
- growth inhibition [5, 8]: 26%
- growth inhibition ([5]; at 50.0 µM): 40.9%
- growth inhibition [6, 7]: 0%
- growth inhibition [6, 8]: 58%
- growth inhibition ([6]; at 50.0 µM): 75.1% (active)

Compound: O=C(O)C(Cc1cc(I)c(O)c(I)c1)C1CCCCC1 (stereo not given)
- growth inhibition [1, 7]: 12%
- growth inhibition [1, 8]: 99% (active)
- growth inhibition ([1]; at 50.0 µM): 99.2% (active)
- growth inhibition [2, 7]: 8%
- growth inhibition [2, 8]: 99% (active)
- growth inhibition ([2]; at 50.0 µM): 99.2% (active)
- growth inhibition [3, 7]: 3%
- growth inhibition [3, 8]: 97% (active)
- growth inhibition ([3]; at 50.0 µM): 99.3% (active)
- growth inhibition [4, 7]: 7%
- growth inhibition [4, 8]: 99% (active)
- growth inhibition ([4]; at 50.0 µM): 99% (active)
- growth inhibition [5, 7]: -11%
- growth inhibition [5, 8]: 99% (active)
- growth inhibition ([5]; at 50.0 µM): 99.3% (active)
- growth inhibition [6, 7]: 6%
- growth inhibition [6, 8]: 99% (active)
- growth inhibition ([6]; at 50.0 µM): 98.8% (active)

Compound: O=C1CCSC(=S)N1c1ccc(Br)c(Cl)c1
- growth inhibition [1, 7]: 13%
- growth inhibition [1, 8]: 94% (active)
- growth inhibition ([1]; at 50.0 µM): 39.8%
- growth inhibition [2, 7]: 9%
- growth inhibition [2, 8]: 94% (active)
- growth inhibition ([2]; at 50.0 µM): 39.4%
- growth inhibition [3, 7]: 52%
- growth inhibition [3, 8]: 99% (active)
- growth inhibition ([3]; at 50.0 µM): 72.3% (active)
- growth inhibition [4, 7]: -4%
- growth inhibition [4, 8]: 79% (active)
- growth inhibition ([4]; at 50.0 µM): 12.7%
- growth inhibition [5, 7]: -4%
- growth inhibition [5, 8]: 98% (active)
- growth inhibition ([5]; at 50.0 µM): 13.8%
- growth inhibition [6, 7]: 29%
- growth inhibition [6, 8]: 99% (active)
- growth inhibition ([6]; at 50.0 µM): 69.5%

Compound: CCCCCCCC(=O)O[C@H]1[C@H]2[C@@H](CC1(C)C)C(=O)[C@]13O[C@H]1C(=O)[C@]1(CO1)[C@]23C
- growth inhibition [1, 7]: 48%
- growth inhibition [1, 8]: 98% (active)
- growth inhibition ([1]; at 50.0 µM): 91% (active)
- growth inhibition [2, 7]: 47%
- growth inhibition [2, 8]: 98% (active)
- growth inhibition ([2]; at 50.0 µM): 92.8% (active)
- growth inhibition [3, 7]: 65%
- growth inhibition [3, 8]: 98% (active)
- growth inhibition ([3]; at 50.0 µM): 92.7% (active)
- growth inhibition [4, 7]: 80% (active)
- growth inhibition [4, 8]: 98% (active)
- growth inhibition ([4]; at 50.0 µM): 90.8% (active)
- growth inhibition [5, 7]: 83% (active)
- growth inhibition [5, 8]: 97% (active)
- growth inhibition ([5]; at 50.0 µM): 90.4% (active)
- growth inhibition [6, 7]: 73% (active)
- growth inhibition [6, 8]: 97% (active)
- growth inhibition ([6]; at 50.0 µM): 91.5% (active)

Compound: COc1cc2c(cc1OC)C(C)N(C)c1c-2c(OC(C)=O)cc2cc(OC)c(OC)cc12 (stereo not given)
- growth inhibition [1, 7]: 2%
- growth inhibition [1, 8]: 52%
- growth inhibition ([1]; at 50.0 µM): 82.5% (active)
- growth inhibition [2, 7]: -4%
- growth inhibition [2, 8]: 64%
- growth inhibition ([2]; at 50.0 µM): 87.4% (active)
- growth inhibition [3, 7]: -4%
- growth inhibition [3, 8]: 67%
- growth inhibition ([3]; at 50.0 µM): 64.2%
- growth inhibition [4, 7]: -8%
- growth inhibition [4, 8]: 49%
- growth inhibition ([4]; at 50.0 µM): 19.6%
- growth inhibition [5, 7]: -4%
- growth inhibition [5, 8]: 72% (active)
- growth inhibition ([5]; at 50.0 µM): 42.2%
- growth inhibition [6, 7]: -3%
- growth inhibition [6, 8]: 54%
- growth inhibition ([6]; at 50.0 µM): 70.5% (active)

Compound: C/C=C/CSc1cc(NC(=S)c2ccsc2C)ccc1Cl
- growth inhibition [1, 7]: -6%
- growth inhibition [1, 8]: 83% (active)
- growth inhibition ([1]; at 50.0 µM): 88.2% (active)
- growth inhibition [2, 7]: -1%
- growth inhibition [2, 8]: 82% (active)
- growth inhibition ([2]; at 50.0 µM): 85.8% (active)
- growth inhibition [3, 7]: 43%
- growth inhibition [3, 8]: 88% (active)
- growth inhibition ([3]; at 50.0 µM): 91.2% (active)
- growth inhibition [4, 7]: -19%
- growth inhibition [4, 8]: 80% (active)
- growth inhibition ([4]; at 50.0 µM): 84.3% (active)
- growth inhibition [5, 7]: -2%
- growth inhibition [5, 8]: 88% (active)
- growth inhibition ([5]; at 50.0 µM): 88.6% (active)
- growth inhibition [6, 7]: 6%
- growth inhibition [6, 8]: 89% (active)
- growth inhibition ([6]; at 50.0 µM): 86.8% (active)

Compound: CC(C)/C(Cl)=N/OC(=O)Nc1ccc(OC(F)(F)F)cc1
- growth inhibition [1, 7]: 2%
- growth inhibition [1, 8]: 98% (active)
- growth inhibition ([1]; at 50.0 µM): 81% (active)
- growth inhibition [2, 7]: -30%
- growth inhibition [2, 8]: 98% (active)
- growth inhibition ([2]; at 50.0 µM): 88.3% (active)
- growth inhibition [3, 7]: 39%
- growth inhibition [3, 8]: 98% (active)
- growth inhibition ([3]; at 50.0 µM): 83.5% (active)
- growth inhibition [4, 7]: -7%
- growth inhibition [4, 8]: 97% (active)
- growth inhibition ([4]; at 50.0 µM): 76.2% (active)
- growth inhibition [5, 7]: -27%
- growth inhibition [5, 8]: 98% (active)
- growth inhibition ([5]; at 50.0 µM): 85.5% (active)
- growth inhibition [6, 7]: -7%
- growth inhibition [6, 8]: 97% (active)
- growth inhibition ([6]; at 50.0 µM): 77.1% (active)
